PubChem BioAssay (NCI)
The panel holds about 79,000 compounds, 15% with a hit somewhere; the sample as a whole holds those more often. Active and inactive are the calls of the source. No stated cut-off is given here; in the data, active means growth inhibition above about 70%; inactive means the rest.

Legend:
[1] = NCI Yeast Anticancer Drug Screen. Data for the rad52 strain (AID 147);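 further: 0% = growth of vehicle-treated control cultures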; details: S. cerevisiae rad52 mutant growth inhibition, active compounds read high
Procedure, shortened: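 Screen used a yeast mutant impaired in DNA repair. After compound exposure, growth was measured. Values reflect inhibition compared with vehicle-treated cells.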

[2] = NCI Yeast Anticancer Drug Screen. Data for the wt1 strain (AID 149);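 further: 0% = growth of vehicle-treated wt1 cultures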; details: S. cerevisiae wt1 strain (SPY 50644) growth inhibition, active compounds read high
Procedure, shortened: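 Using yeast strain wt1, compound-induced growth inhibition was determined against vehicle-treated cultures.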

[3] = NCI Yeast Anticancer Drug Screen. Data for the rad50EPP+ strain (AID 151);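 further: 0% = growth of vehicle-treated control cultures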; details: S. cerevisiae rad50 mutant strain, active compounds read high
Procedure, shortened: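 Exposing the rad50EPP+ strain to each compound, growth was compared with vehicle-only cultures to give inhibition.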

[4] = NCI Yeast Anticancer Drug Screen. Data for the mgt1 strain (AID 153); details: S. cerevisiae mgt1 mutant growth inhibition, active compounds read high
Procedure, shortened: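 Genetically defined yeast (mgt1) treated with compound; inhibition of growth expressed against vehicle-treated controls.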

[5] = NCI Yeast Anticancer Drug Screen. Data for the rad50 strain (AID 155);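 further: 0% = growth of vehicle-only cultures of the same strain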; details: S. cerevisiae rad50 strain growth inhibition, active compounds read high
Procedure, shortened: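 Relative growth inhibition (compound vs vehicle) was measured in yeast with a defined repair-gene alteration.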

[6] = NCI Yeast Anticancer Drug Screen. Data for the mec2-1 strain (AID 157); details: S. cerevisiae mec2-1 strain, active compounds read high
Procedure, shortened: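 Readout is yeast growth inhibition, normalised to vehicle-treated controls, in the mec2-1 strain exposed to compound.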

[7] = NCI Yeast Anticancer Drug Screen. Data for the rad14 strain (AID 159);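 further: 0% = growth of vehicle-treated control cultures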; details: S. cerevisiae rad14 strain growth inhibition, active compounds read high
Procedure, shortened: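 Screen for anticancer potential: a yeast strain altered in DNA damage repair is grown with compound, and reduced growth is quantified against vehicle controls.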

[8] = NCI Yeast Anticancer Drug Screen. Data for the sgs1 mgt1 strain (AID 161);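 further: 0% = growth of cultures given vehicle only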; details: S. cerevisiae sgs1 mgt1 strain, active compounds read high
Procedure, shortened: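 Percent growth inhibition was derived by comparing compound-exposed mutant yeast with vehicle-exposed cultures. The strain carries alterations in DNA damage repair.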

[9] = NCI Yeast Anticancer Drug Screen. Data for the CLN2oe strain (AID 163);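 further: 0% = growth of vehicle-only control cultures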; details: S. cerevisiae CLN2oe strain, active compounds read high
Procedure, shortened: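 Values reflect how much compound exposure reduced yeast growth, referenced to vehicle-exposed cells. Assay organism is a strain with a defined genetic change affecting cell-cycle control.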

[10] = NCI Yeast Anticancer Drug Screen. Data for the cln2 rad14 strain (AID 165);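 further: 0% = growth equal to vehicle treated cultures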; details: S. cerevisiae cln2 rad14 strain, active compounds read high
Procedure, shortened: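 Relative to vehicle controls, growth inhibition of compound-treated cln2 rad14 yeast was recorded.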

[11] = NCI Yeast Anticancer Drug Screen. Data for the bub3 strain (AID 167); details: S. cerevisiae bub3 mutant strain, active compounds read high
Procedure, shortened: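 Screening used yeast with an engineered genetic alteration affecting cell cycle control. Compound-exposed cultures were compared with vehicle cultures, and reduced growth was taken as inhibition.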

[12] = NCI Yeast Anticancer Drug Screen. Data for the wt2 strain (AID 169);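 further: 0% = growth of vehicle-treated yeast cultures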; details: S. cerevisiae wt2 strain growth inhibition, active compounds read high
Procedure, shortened: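 Values express reduction in yeast growth under compound treatment, referenced to vehicle-treated cells.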

[13] = NCI Yeast Anticancer Drug Screen. Data for the sgs1 strain (AID 173);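 further: 0% = growth of vehicle-only control cultures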; details: S. cerevisiae sgs1 mutant, active compounds read high
Procedure, shortened: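 Treat defined-mutant yeast with compound; measure growth; calculate inhibition relative to vehicle-treated cells.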

[14] = NCI Yeast Anticancer Drug Screen. Data for the mlh1 rad18 strain (AID 175); details: S. cerevisiae mlh1 rad18 strain growth inhibition, active compounds read high
Procedure, shortened: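 Test agents were incubated with a yeast strain of defined genotype (DNA damage repair defect). Inhibition of growth was derived by comparison with vehicle-exposed cultures.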

[15] = NCI Yeast Anticancer Drug Screen. Data for the rad18 strain (AID 177); details: S. cerevisiae rad18 mutant growth inhibition, active compounds read high
Procedure, shortened: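 A genetically defined yeast mutant impaired in DNA damage repair was treated with test compounds, then its growth was measured against cultures receiving vehicle alone.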

[16] = at 5.0 µM (retest, dose inferred, filed as 0.5)
[17] = at 50.0 µM (retest, dose inferred, filed as 5.0)

Measured: growth inhibition

CC(C)S(=O)(=O)/C=C\S(=O)(=O)C(C)C
active: [1]; at 33.0 µM 75% | [1]; at 100.0 µM 97% | [2]; at 33.0 µM 87% | [2]; at 100.0 µM 98% | [4]; at 100.0 µM 96% | [5]; at 33.0 µM 83% | [5]; [17] 74% | [5]; at 100.0 µM 97% | [6]; at 100.0 µM 93% | [7]; at 100.0 µM 99% | [8]; [17] 76% | [8]; at 50.0 µM 72% | [9]; at 100.0 µM 85% | [11]; [17] 81% | [11]; at 100.0 µM 92% | [12]; at 33.0 µM 90% | [12]; at 100.0 µM 99% | [13]; at 33.0 µM 80% | [13]; at 100.0 µM 98% | [14]; [17] 85% | [14]; at 50.0 µM 82.8% | [15]; at 33.0 µM 78% | [15]; at 100.0 µM 93%
inactive: [1]; at 1.2 µM -5% | [1]; at 3.7 µM -7% | [1]; at 11.0 µM 23% | [2]; at 1.2 µM 1% | [2]; at 3.7 µM 19% | [2]; at 11.0 µM 44% | [3]; at 1.2 µM -1% | [3]; at 3.7 µM -11% | [3]; at 11.0 µM 5% | [3]; at 33.0 µM 26% | [3]; at 100.0 µM 25% | [4]; at 1.2 µM 1% | [4]; at 3.7 µM -5% | [4]; at 11.0 µM 15% | [4]; at 33.0 µM 63% | [5]; at 1.2 µM -5% | [5]; at 3.7 µM -5% | [5]; [16] -138% | [5]; at 11.0 µM 14% | [5]; at 50.0 µM 64.8% | [6]; at 1.2 µM 1% | [6]; at 3.7 µM 2% | [6]; [16] -45% | [6]; at 11.0 µM 7% | [6]; at 33.0 µM 58% | [6]; [17] 69% | [6]; at 50.0 µM 62.8% | [7]; at 1.2 µM -3% | [7]; at 3.7 µM 9% | [7]; at 11.0 µM 36% | [7]; at 33.0 µM 55% | [8]; [16] -56% | [9]; at 1.2 µM -6% | [9]; at 3.7 µM -4% | [9]; at 11.0 µM 4% | [9]; at 33.0 µM 28% | [10]; [16] -50% | [10]; [17] -3% | [10]; at 50.0 µM -17.3% | [11]; at 1.2 µM -4% | [11]; at 3.7 µM 1% | [11]; [16] -71% | [11]; at 11.0 µM 5% | [11]; at 33.0 µM 52% | [11]; at 50.0 µM 50.6% | [12]; at 1.2 µM 5% | [12]; at 3.7 µM 15% | [12]; at 11.0 µM 44% | [13]; at 1.2 µM -5% | [13]; at 3.7 µM -8% | [13]; at 11.0 µM 30% | [14]; [16] -133% | [15]; at 1.2 µM -2% | [15]; at 3.7 µM 5% | [15]; at 11.0 µM 19%

c1cc(-c2sc(-c3ccncc3)c(-c3ccncc3)c2-c2ccncc2)ccn1
active: [1]; at 33.0 µM 91% | [1]; at 100.0 µM 97% | [3]; at 100.0 µM 82% | [4]; at 100.0 µM 87% | [5]; at 33.0 µM 90% | [5]; [17] 81% | [5]; at 50.0 µM 96.3% | [5]; at 100.0 µM 96% | [6]; at 100.0 µM 93% | [7]; at 100.0 µM 75% | [9]; at 100.0 µM 89% | [11]; at 100.0 µM 89% | [12]; at 100.0 µM 79% | [14]; at 50.0 µM 79.7% | [15]; at 100.0 µM 86%
inactive: [1]; at 1.2 µM 4% | [1]; at 3.7 µM 17% | [1]; at 11.0 µM 63% | [2]; at 1.2 µM 2% | [2]; at 3.7 µM -1% | [2]; at 11.0 µM 0% | [2]; at 33.0 µM 12% | [2]; at 100.0 µM 58% | [3]; at 1.2 µM 5% | [3]; at 3.7 µM 18% | [3]; at 11.0 µM 34% | [3]; at 33.0 µM 68% | [4]; at 1.2 µM 0% | [4]; at 3.7 µM 2% | [4]; at 11.0 µM 2% | [4]; at 33.0 µM 25% | [5]; at 1.2 µM 10% | [5]; at 3.7 µM 19% | [5]; [16] 12% | [5]; at 11.0 µM 69% | [6]; at 1.2 µM 3% | [6]; at 3.7 µM 3% | [6]; [16] -5% | [6]; at 11.0 µM 11% | [6]; at 33.0 µM 46% | [6]; [17] 0% | [6]; at 50.0 µM 21.1% | [7]; at 1.2 µM 3% | [7]; at 3.7 µM -4% | [7]; at 11.0 µM 5% | [7]; at 33.0 µM 26% | [8]; [16] -5% | [8]; [17] 50% | [8]; at 50.0 µM 46.8% | [9]; at 1.2 µM -7% | [9]; at 3.7 µM 1% | [9]; at 11.0 µM -1% | [9]; at 33.0 µM 25% | [10]; [16] -48% | [10]; [17] 5% | [10]; at 50.0 µM 45.6% | [11]; at 1.2 µM 1% | [11]; at 3.7 µM 7% | [11]; [16] -12% | [11]; at 11.0 µM 25% | [11]; at 33.0 µM 54% | [11]; [17] 18% | [11]; at 50.0 µM 51.1% | [12]; at 1.2 µM 0% | [12]; at 3.7 µM 0% | [12]; at 11.0 µM 0% | [12]; at 33.0 µM 17% | [14]; [16] 2% | [14]; [17] 46% | [15]; at 1.2 µM 10% | [15]; at 3.7 µM -1% | [15]; at 11.0 µM 6% | [15]; at 33.0 µM 23%

Cc1cccc(C)c1NC(=O)C(C#N)C1=C(Cl)C(=O)c2ccccc2C1=O (centres undefined)
inactive: [1]; at 1.2 µM -43% | [1]; at 3.7 µM 46% | [2]; at 1.2 µM -24% | [2]; at 3.7 µM 24% | [3]; at 1.2 µM 14% | [3]; at 3.7 µM 67% | [4]; at 1.2 µM -4% | [5]; at 1.2 µM -11% | [5]; at 3.7 µM 23% | [6]; at 1.2 µM -7% | [6]; at 3.7 µM 62% | [7]; at 1.2 µM -2% | [9]; at 1.2 µM 3% | [9]; at 3.7 µM 16% | [10]; [16] 65% | [11]; at 1.2 µM 6% | [12]; at 1.2 µM -22% | [12]; at 3.7 µM 35% | [13]; at 1.2 µM 8% | [13]; at 3.7 µM 45% | [15]; at 1.2 µM -32% | [15]; at 3.7 µM -1%
active: [1]; at 11.0 µM 93% | [1]; at 33.0 µM 95% | [1]; at 100.0 µM 94% | [2]; at 11.0 µM 94% | [2]; at 33.0 µM 98% | [2]; at 100.0 µM 97% | [3]; at 11.0 µM 98% | [3]; at 33.0 µM 98% | [3]; at 100.0 µM 96% | [4]; at 3.7 µM 78% | [4]; at 11.0 µM 98% | [4]; at 33.0 µM 98% | [4]; at 100.0 µM 98% | [5]; [16] 95% | [5]; at 11.0 µM 97% | [5]; at 33.0 µM 97% | [5]; [17] 96% | [5]; at 50.0 µM 91.2% | [5]; at 100.0 µM 96% | [6]; [16] 99% | [6]; at 11.0 µM 98% | [6]; at 33.0 µM 98% | [6]; [17] 99% | [6]; at 50.0 µM 93.1% | [6]; at 100.0 µM 98% | [7]; at 3.7 µM 88% | [7]; at 11.0 µM 98% | [7]; at 33.0 µM 98% | [7]; at 100.0 µM 97% | [8]; [16] 99% | [8]; [17] 99% | [8]; at 50.0 µM 93.7% | [9]; at 11.0 µM 77% | [9]; at 33.0 µM 97% | [9]; at 100.0 µM 96% | [10]; [17] 98% | [10]; at 50.0 µM 92.8% | [11]; at 3.7 µM 70% | [11]; [16] 99% | [11]; at 11.0 µM 97% | [11]; at 33.0 µM 97% | [11]; [17] 98% | [11]; at 50.0 µM 92.2% | [11]; at 100.0 µM 95% | [12]; at 11.0 µM 98% | [12]; at 33.0 µM 98% | [12]; at 100.0 µM 98% | [13]; at 11.0 µM 97% | [13]; at 33.0 µM 98% | [13]; at 100.0 µM 97% | [14]; [16] 98% | [14]; [17] 98% | [14]; at 50.0 µM 91.7% | [15]; at 11.0 µM 92% | [15]; at 33.0 µM 97% | [15]; at 100.0 µM 96%
